High-throughput results (PubChem BioAssay)
Shown are actives, neighbours in structure and some others; about 3.8% of the full set was active somewhere.
NLRP3 yeast inh = blocks the NALP3 inflammasome reconstituted in yeast. Yeast reconstituted NLRP3/ASC/caspase-1, beta-gal luminescence, 24 h. inhibition, % at 10 µM. actives 0.39% (n = 330,000). AID 2825;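 active = inhibition of 50% or more; inactive = inhibition below 50%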;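 note: plate controls were induced DMSO wells for no effect and uninduced yeast grown without galactose for full effect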
CR mimetic SO = caloric restriction mimetics inhibiting age-related superoxide in yeast | S. cerevisiae aged cells, superoxide DHE fluorescence; hits give low values | superoxide response (% of plate mean), % at 10 µM | actives 0.18% (n = 330,000) | AID 2690;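 active = superoxide response under a set limit, about three screen SD below normal, cut at about 65% in these data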;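 note: yeast aged for seven days with compound at 30 °C before DHE staining; 100% = average MFI of all compound-treated wells on the plate with controls excluded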
TIM10 inh = inhibits growth of TIM10 yeast strain | S. cerevisiae TIM10 strain growth, BacTiter-Glo luminescence, 24 h | inhibition, % at 10 µM | actives 1.4% (n = 330,000) | AID 463195;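 active = inhibition of 40% or more at the single tested concentration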;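 note: wild-type TIM10 isogenic control strain grown at permissive 25 °C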
tim10-1 inh = tim10-1 yeast growth inhibition. S. cerevisiae tim10-1 ts strain growth, BacTiter-Glo, 24 h. inhibition, % at 20 µM. actives 2.2% (n = 330,000). AID 463190;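 active = inhibition of at least 40%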;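 note: mutant grown at 25 °C; 0% = DMSO wells with yeast and 100% = wells holding no yeast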
tim23-1 inh = growth inhibitors of tim23-1 mutant yeast; S. cerevisiae tim23-1 growth, BacTiter-Glo luminescence, 24 h; inhibition, % at 20 µM; actives 1.3% (n = 330,000); AID 463212;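 active = growth inhibition of the mutant yeast at or above 50%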;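 note: temperature-sensitive mutant grown at 25 °C; plate controls were DMSO-treated mutant yeast for no effect and medium wells lacking yeast for full effect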
tim10-1 conf = confirmation of tim10-1 mutant yeast growth inhibitors | actives 56% (n = 7,400) | shares compounds with tim10-1 inh | inhibition, % at 20 µM | S. cerevisiae tim10-1 ts strain growth, BacTiter-Glo, 24 h;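 active = inhibition of yeast growth at or above a set limit in either of two repeat tests at 20 µM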;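 note: tim10-1 mutant grown at permissive 25 °C to find synthetic lethal compounds; 0% = DMSO yeast wells and 100% = medium wells without yeast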
* hit, by the source's call.

What do the screens show for `CCSc1c([N+](=O)[O-])c(=O)n(-c2ccccc2)c2ccccc12`?
NLRP3 yeast inh: 30.4; CR mimetic SO: 85.5; TIM10 inh: 39.6; tim10-1 inh: 46.7*; tim23-1 inh: 44.6; tim10-1 conf: 45.5*

Results for CC(O)c1nc2ccccc2n1CCCc1ccccc1 (stereo unspecified) ?
NLRP3 yeast inh: 12.8; CR mimetic SO: 104.8; TIM10 inh: 4.3; tim10-1 inh: 1.3; tim23-1 inh: 15.6

How did CC(C)N(C(=O)CSc1nc2ccccc2n1-c1ccccc1)C(C)C do in these assays?
NLRP3 yeast inh: 2.6; CR mimetic SO: 82.9; TIM10 inh: 28.0; tim10-1 inh: 45.4*; tim23-1 inh: 32.9; tim10-1 conf: 28.0

How did COc1ccc(CCNC(=O)CN2C(=O)NC3(CCOc4ccccc43)C2=O)cc1 (stereo unspecified) do in these assays?
NLRP3 yeast inh: 13.5; TIM10 inh: -1.2; tim10-1 inh: -13.4; tim23-1 inh: -8.4

Results for COc1ccc(Cl)cc1NCCC(O)c1ccc(F)cc1 (stereo unspecified) ?
NLRP3 yeast inh: 7.4; CR mimetic SO: 95.8; TIM10 inh: 6.0; tim10-1 inh: 15.1; tim23-1 inh: 17.8

How did O=S(=O)(c1cccc(COc2c(Cl)cccc2Cl)c1)N1CCOCC1 do in these assays?
NLRP3 yeast inh: 17.3; CR mimetic SO: 103.2; TIM10 inh: -0.4; tim10-1 inh: 40.2*; tim23-1 inh: 29.6; tim10-1 conf: 14.8

Results for Cc1cccc(C)c1NC(=O)CN(C)C(=O)CC1Sc2ccccc2NC1=O (stereo unspecified) ?
NLRP3 yeast inh: 1.6; CR mimetic SO: 96.7; TIM10 inh: 4.7; tim10-1 inh: 7.9; tim23-1 inh: 8.9

How did c1ccc2c(c1)OCC(c1csc3ncnc(N4CCCCC4)c13)O2 (stereo unspecified) do in these assays?
NLRP3 yeast inh: -29.0; CR mimetic SO: 104.2; TIM10 inh: 28.7; tim10-1 inh: 41.2*; tim23-1 inh: 47.7; tim10-1 conf: 24.1

What do the screens show for `COc1ccc(CN2CCN(Cc3ccon3)CC2CCO)c(C)c1C` (stereo unspecified)?
NLRP3 yeast inh: 8.5; CR mimetic SO: 86.1; TIM10 inh: -3.2; tim10-1 inh: 11.1; tim23-1 inh: -4.9

Results for S=C1Cc2ccccc2C(c2ccc(Cl)cc2)N1 (stereo unspecified) ?
NLRP3 yeast inh: 15.8; CR mimetic SO: 97.7; TIM10 inh: 19.6; tim10-1 inh: 10.5; tim23-1 inh: 28.0

What do the screens show for `O=C(Nc1cccc(-c2nc3cccnc3s2)c1)c1ccco1`?
NLRP3 yeast inh: 33.4; CR mimetic SO: 114.6; TIM10 inh: 3.9; tim10-1 inh: -63.0; tim23-1 inh: 46.8

What do the screens show for `Cc1cccc(N2CCN(C(=O)CCC(=O)N3Cc4ccccc4Oc4ncccc43)CC2)c1C`?
NLRP3 yeast inh: 17.5; CR mimetic SO: 114.8; TIM10 inh: -11.7; tim10-1 inh: 53.6*; tim23-1 inh: 26.2; tim10-1 conf: -20.0

What do the screens show for `CC(C)(C)C1CCc2c(sc(NC(=O)CSc3ncn[nH]3)c2C#N)C1` (stereo unspecified)?
NLRP3 yeast inh: 20.9; CR mimetic SO: 102.2; TIM10 inh: 22.9; tim10-1 inh: 40.1*; tim23-1 inh: 37.6; tim10-1 conf: 12.4

How did CCc1nnc(NC(=O)c2cc(-c3ccccn3)nc3ccc(Br)cc23)s1 do in these assays?
NLRP3 yeast inh: -1.9; CR mimetic SO: 101.0; TIM10 inh: -3.8; tim10-1 inh: 83.2*; tim23-1 inh: 7.1; tim10-1 conf: -21.4

How did COc1ccc(Cn2cc([N+](=O)[O-])nc2C)cc1[N+](=O)[O-] do in these assays?
NLRP3 yeast inh: -2.9; CR mimetic SO: 88.8; TIM10 inh: 10.2; tim10-1 inh: 2.4; tim23-1 inh: 6.1

Results for Cc1cc(N(CCO)CCO)ccc1N=Nc1cc(F)ccc1F ?
NLRP3 yeast inh: 28.2; CR mimetic SO: 75.0; TIM10 inh: 16.5; tim10-1 inh: 41.3*; tim23-1 inh: 44.9; tim10-1 conf: 37.5*

What do the screens show for `CC(C)(C)C1CCc2onc(C(=O)Nc3ccc(F)cc3F)c2C1` (stereo unspecified)?
NLRP3 yeast inh: 5.5; CR mimetic SO: 86.3; TIM10 inh: 15.4; tim10-1 inh: 41.3*; tim23-1 inh: 41.2; tim10-1 conf: 27.1

How did CCCn1c(N)c(NCCN2CCOCC2)c(=O)[nH]c1=O do in these assays?
NLRP3 yeast inh: 5.1; CR mimetic SO: 106.0; TIM10 inh: -1.2; tim10-1 inh: 8.8; tim23-1 inh: -11.1
